According to the supplement of paper PMC10646978:
± gives the standard deviation.

The compounds below were run on RAW-Dual (murine macrophage reporter line) (assay: IRF reporter (Lucia luciferase) activity fold change vs agonist alone; higher = enhanced IRF activity). Details: modulator concentration 10 µM; agonist: LPS 0.1 ug/mL.
Method in brief: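 RAW-Dual murine macrophage reporter cells were plated at 50 000 per well in 384-well plates, pin-transferred compound to 10 μM final, and pre-incubated for 1 hour at 37 °C before a PRR agonist was added and the cells incubated overnight. NF-κB activity was read from supernatant SEAP with QUANTI-Blue at 620 nm absorbance, and IRF activity from Lucia luciferase with QUANTI-Luc by luminescence. Each signal was expressed as fold change by dividing by the mean agonist-only control on the same plate. Two replicate plates were averaged, with errors obtained by propagation.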
With `CN(C)CCNC(=O)C(=O)NC(c1ccccc1)c1ccccc1` the IRF reporter was 1.03 ± 0.091.
`Cc1ccsc1C(=CCCN1CCC[C@@H](C(=O)O)C1)c1sccc1C` showed an IRF reporter of 0.961 ± 0.05.
For `O=C1c2ccccc2C(=O)C1c1ccncc1`, the IRF reporter was 0.924 ± 0.1.
Compound `Oc1c2c(nc3cc(-c4ccc(Cl)cc4)nn13)CCS2` has an IRF reporter of 0.967 ± 0.047.
With `CC(C(=O)N1CCN(S(=O)(=O)C2CC2)CC1)n1nc2c(cc1=O)CCC2` (stereo not given) the IRF reporter was 0.964 ± 0.1.
With `COc1ccc2c(C)nc(Nc3nc(C)cc(-c4ccccc4)n3)nc2c1` the IRF reporter was 1.28 ± 0.12.
Compound `COC(CNC(=O)c1cccc(Br)c1)c1ccccc1C` (stereo not given) has an IRF reporter of 0.96 ± 0.1.
`COc1ccc(OC)c(C2CC(c3ccc(Cl)cc3)=NN2S(C)(=O)=O)c1` (stereo not given) showed an IRF reporter of 1.15 ± 0.22.
`Cc1nc[nH]c1CN1CCc2c(c3ccccc3n2C)C1=O.Cl` was tested, and the IRF reporter was 1.31 ± 0.2.
`CC(=NNC(=O)CSc1nc2ccccc2n1Cc1ccccc1)c1ccc(Cl)cc1` showed an IRF reporter of 1.4 ± 0.081.
With `CN1CCN(C2=C(Cl)C(=O)N(c3cccc(Cl)c3)C2=O)CC1` the IRF reporter was 0.972 ± 0.053.
Work on `CC(=O)C1CCC2C3CC=C4CC(O)CCC4(C)C3CCC12C` (stereo not given) yielded an IRF reporter of 1.28 ± 0.16.
Work on `CC(C)CNC(=O)C(=O)Nc1ccc(C(C)C)cc1` yielded an IRF reporter of 0.959 ± 0.052.
Work on `COc1ccc(CCNCC(O)COc2cccc(C)c2)cc1OC.Cl` (stereo not given) yielded an IRF reporter of 1.19 ± 0.14.
`CCOc1ccc(C=c2sc3nc4ccccc4n3c2=O)cc1Cl` gave an IRF reporter of 1.06 ± 0.051.
For `O=C(CCCN1CCC(O)(c2ccc(Br)cc2)CC1)c1ccc(F)cc1` [Prestw-509], the IRF reporter was 1.01 ± 0.16.
With `CC(=O)Nc1ccc(S(=O)(=O)N2CCC(Oc3nc(C)cc(C)n3)C2)cc1` (stereo not given) the IRF reporter was 0.987 ± 0.057.
`Cc1cc(C)n(CC2CCN(Cc3ccc(Br)cc3)CC2)n1` gave an IRF reporter of 1.19 ± 0.21.
`C#CCCCCCCCCCCCC(=O)CC(O)COC(C)=O` (stereo not given) was tested, and the IRF reporter was 0.878 ± 0.098.
`COc1ccc(-n2cnc3cc(NC(C)=O)ccc32)cc1` showed an IRF reporter of 1.19 ± 0.15.
Compound `COC1CC2CCC(C1)N2S(=O)(=O)c1ccc(Br)cc1` (stereo not given) has an IRF reporter of 1.22 ± 0.16.
`CN(C)C(=O)c1cc2cnc(Nc3ccc(N4CCNCC4)cn3)nc2n1C1CCCC1` was tested, and the IRF reporter was 1.35 ± 0.29.
With `CCCOc1ccc(-c2ccc(-c3nc(Cc4ccc(OC)c(OC)c4)no3)cc2)cc1` the IRF reporter was 1.08 ± 0.063.
In the case of `CCOC(=O)C1=C(C)NC(=O)N(C(C)=O)C1c1ccc(Br)cc1` (stereo not given), the IRF reporter is reported as 1.66 ± 0.14.
Compound `O=C(Nc1ccccn1)c1ccc(OCC2CCCO2)nc1` (stereo not given) has an IRF reporter of 1.04 ± 0.059.
`O=c1[nH]nc(Br)c(=O)[nH]1` gave an IRF reporter of 1.03 ± 0.057.
`O=C(O)CCCN1CCC(O[C@@H](c2ccc(Cl)cc2)c2ccccn2)CC1.O=S(=O)(O)c1ccccc1` gave an IRF reporter of 1.18 ± 0.26.
Work on `COc1cc2c(cc1Cc1cccc(Cl)c1F)c(=O)c(C(=O)O)cn2[C@H](CO)C(C)C` yielded an IRF reporter of 1.13 ± 0.12.
`CC1CC(=O)C2=C(C1)OC(N)=C(C#N)C2c1cccc2ccccc12` (stereo not given) showed an IRF reporter of 1.26 ± 0.088.
`COc1ccc(Br)c(C(=O)N2CCOCC2CO)c1` (stereo not given) showed an IRF reporter of 1.36 ± 0.26.
For `COC(=O)c1ccc(N2C(=O)c3ccc(Oc4cccc([N+](=O)[O-])c4)cc3C2=O)cc1`, the IRF reporter was 1.33 ± 0.17.
In the case of `CC(C)NCC(O)COc1ccccc1C(C)(C)C.Cl` (stereo not given), the IRF reporter is reported as 1.02 ± 0.084.
`COc1ccc([C@H]2CNC(=O)C2)cc1OC1CCCC1` gave an IRF reporter of 1.03 ± 0.22.
`Cc1c(C)c2c(c(C)c1O)CCC(C)(CCCC(C)CCCC(C)CCCC(C)C)O2` (stereo not given) was tested, and the IRF reporter was 0.965 ± 0.13.
In the case of `Oc1ccc(O)cc1`, the IRF reporter is reported as 0.58 ± 0.41.
Compound `Cc1c(C)n2c3c(=O)n(Cc4ccccc4F)c(=O)n(C)c3nc2n1CCCN1CCOCC1` has an IRF reporter of 1.06 ± 0.14.
In the case of `CCOc1ccc(CN(CCc2ccc3c(c2)OCO3)Cc2cccc3ccccc23)cc1`, the IRF reporter is reported as 0.908 ± 0.045.
`Cc1ccc(O)c([C@H](CCN(C(C)C)C(C)C)c2ccccc2)c1.O=C(O)[C@H](O)[C@@H](O)C(=O)O` showed an IRF reporter of 0.951 ± 0.051.
In the case of `CCOC(=O)N(CC(=O)OC)CP(=O)(O)C(Cc1ccccc1)C(=O)O` (stereo not given), the IRF reporter is reported as 1.41 ± 0.21.
For `COC(=O)CNC(c1ccccc1)c1cc(Br)ccc1NC(=O)c1ccccc1Br` (stereo not given), the IRF reporter was 1.1 ± 0.14.

Same assay, conditions: modulator concentration 10 µM; agonist: MPLA […]
In the case of `CN(C)CCNC(=O)C(=O)NC(c1ccccc1)c1ccccc1`, the IRF reporter is reported as 0.962 ± 0.12.
`Cc1ccsc1C(=CCCN1CCC[C@@H](C(=O)O)C1)c1sccc1C` showed an IRF reporter of 0.732 ± 0.082.
With `O=C1c2ccccc2C(=O)C1c1ccncc1` the IRF reporter was 0.799 ± 0.068.
With `Oc1c2c(nc3cc(-c4ccc(Cl)cc4)nn13)CCS2` the IRF reporter was 1.11 ± 0.14.
For `CC(C(=O)N1CCN(S(=O)(=O)C2CC2)CC1)n1nc2c(cc1=O)CCC2` (stereo not given), the IRF reporter was 0.904 ± 0.19.
`COc1ccc2c(C)nc(Nc3nc(C)cc(-c4ccccc4)n3)nc2c1` was tested, and the IRF reporter was 1.37 ± 0.17.
`COC(CNC(=O)c1cccc(Br)c1)c1ccccc1C` (stereo not given) gave an IRF reporter of 0.901 ± 0.21.
In the case of `COc1ccc(OC)c(C2CC(c3ccc(Cl)cc3)=NN2S(C)(=O)=O)c1` (stereo not given), the IRF reporter is reported as 1.19 ± 0.43.
`Cc1nc[nH]c1CN1CCc2c(c3ccccc3n2C)C1=O.Cl` showed an IRF reporter of 1.12 ± 0.11.
Work on `CC(=NNC(=O)CSc1nc2ccccc2n1Cc1ccccc1)c1ccc(Cl)cc1` yielded an IRF reporter of 1.36 ± 0.16.
Work on `CN1CCN(C2=C(Cl)C(=O)N(c3cccc(Cl)c3)C2=O)CC1` yielded an IRF reporter of 0.974 ± 0.096.
For `CC(=O)C1CCC2C3CC=C4CC(O)CCC4(C)C3CCC12C` (stereo not given), the IRF reporter was 1.32 ± 0.16.
`CC(C)CNC(=O)C(=O)Nc1ccc(C(C)C)cc1` gave an IRF reporter of 0.958 ± 0.093.
With `COc1ccc(CCNCC(O)COc2cccc(C)c2)cc1OC.Cl` (stereo not given) the IRF reporter was 1.43 ± 0.25.
In the case of `CCOc1ccc(C=c2sc3nc4ccccc4n3c2=O)cc1Cl`, the IRF reporter is reported as 0.974 ± 0.094.
In the case of `O=C(CCCN1CCC(O)(c2ccc(Br)cc2)CC1)c1ccc(F)cc1` [Prestw-509], the IRF reporter is reported as 1.16 ± 0.13.
`CC(=O)Nc1ccc(S(=O)(=O)N2CCC(Oc3nc(C)cc(C)n3)C2)cc1` (stereo not given) gave an IRF reporter of 0.932 ± 0.15.
Compound `Cc1cc(C)n(CC2CCN(Cc3ccc(Br)cc3)CC2)n1` has an IRF reporter of 1.27 ± 0.39.
With `C#CCCCCCCCCCCCC(=O)CC(O)COC(C)=O` (stereo not given) the IRF reporter was 0.81 ± 0.15.
`COc1ccc(-n2cnc3cc(NC(C)=O)ccc32)cc1` showed an IRF reporter of 1.14 ± 0.12.
With `COC1CC2CCC(C1)N2S(=O)(=O)c1ccc(Br)cc1` (stereo not given) the IRF reporter was 1.15 ± 0.24.
Work on `CN(C)C(=O)c1cc2cnc(Nc3ccc(N4CCNCC4)cn3)nc2n1C1CCCC1` yielded an IRF reporter of 1.53 ± 0.49.
`CCCOc1ccc(-c2ccc(-c3nc(Cc4ccc(OC)c(OC)c4)no3)cc2)cc1` gave an IRF reporter of 1.12 ± 0.12.
`CCOC(=O)C1=C(C)NC(=O)N(C(C)=O)C1c1ccc(Br)cc1` (stereo not given) gave an IRF reporter of 1.34 ± 0.2.
`O=C(Nc1ccccn1)c1ccc(OCC2CCCO2)nc1` (stereo not given) showed an IRF reporter of 1.04 ± 0.1.
Work on `O=c1[nH]nc(Br)c(=O)[nH]1` yielded an IRF reporter of 1.02 ± 0.086.
`O=C(O)CCCN1CCC(O[C@@H](c2ccc(Cl)cc2)c2ccccn2)CC1.O=S(=O)(O)c1ccccc1` showed an IRF reporter of 1.09 ± 0.1.
Compound `COc1cc2c(cc1Cc1cccc(Cl)c1F)c(=O)c(C(=O)O)cn2[C@H](CO)C(C)C` has an IRF reporter of 0.848 ± 0.079.
Work on `CC1CC(=O)C2=C(C1)OC(N)=C(C#N)C2c1cccc2ccccc12` (stereo not given) yielded an IRF reporter of 1.24 ± 0.14.
In the case of `COc1ccc(Br)c(C(=O)N2CCOCC2CO)c1` (stereo not given), the IRF reporter is reported as 1.52 ± 0.51.
With `COC(=O)c1ccc(N2C(=O)c3ccc(Oc4cccc([N+](=O)[O-])c4)cc3C2=O)cc1` the IRF reporter was 1.71 ± 0.19.
With `CC(C)NCC(O)COc1ccccc1C(C)(C)C.Cl` (stereo not given) the IRF reporter was 0.952 ± 0.17.
Compound `COc1ccc([C@H]2CNC(=O)C2)cc1OC1CCCC1` has an IRF reporter of 1.41 ± 0.15.
In the case of `Cc1c(C)c2c(c(C)c1O)CCC(C)(CCCC(C)CCCC(C)CCCC(C)C)O2` (stereo not given), the IRF reporter is reported as 0.994 ± 0.1.
With `Oc1ccc(O)cc1` the IRF reporter was 0.211 ± 0.13.
`Cc1c(C)n2c3c(=O)n(Cc4ccccc4F)c(=O)n(C)c3nc2n1CCCN1CCOCC1` showed an IRF reporter of 1.05 ± 0.37.
Compound `CCOc1ccc(CN(CCc2ccc3c(c2)OCO3)Cc2cccc3ccccc23)cc1` has an IRF reporter of 1.04 ± 0.18.
For `Cc1ccc(O)c([C@H](CCN(C(C)C)C(C)C)c2ccccc2)c1.O=C(O)[C@H](O)[C@@H](O)C(=O)O`, the IRF reporter was 0.729 ± 0.073.
With `CCOC(=O)N(CC(=O)OC)CP(=O)(O)C(Cc1ccccc1)C(=O)O` (stereo not given) the IRF reporter was 1.07 ± 0.095.
For `COC(=O)CNC(c1ccccc1)c1cc(Br)ccc1NC(=O)c1ccccc1Br` (stereo not given), the IRF reporter was 1.52 ± 0.22.
